The results in this text go back to PubChem BioAssay (EPA / NIEHS).

SMILES strings stand for the structures. “And” between values parts separate entries of the source, which are not always exact repeats. Equal values may be shown once. The source made the active and inactive calls. How the source made its calls: active means hit-call score of the fitted dose curve at least 0.9, where 1 is the maximum; inactive means score below 0.9.

The AC50 is the midpoint of the concentration-response curve, whichever way the signal moves.

The nature of assay [1]: BSK_hDFCGF_Proliferation: Cell Proliferation Assessment in the BioMAP Diversity Plus: hDFCGF Assay (AID 2283059).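 Further: curves fitted for both rise and fall of signal versus DMSO baseline.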 To be noted: primary human foreskin fibroblasts. The procedure, abridged:
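Primary human foreskin fibroblasts, sub-confluent; […]; 10% TCA fix, 0.1% SRB stain, A560 total protein. Gain/loss fitted bidirectionally vs DMSO control.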

Assay [2] can be described thus: BSK_hDFCGF_SRB: Viability Assessment in the BioMAP Diversity Plus: hDFCGF Assay (AID 2283061).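 Further: cells exposed to compound for 24 h before the read.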 The settings on record: primary human foreskin fibroblasts. The method in brief: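 Human foreskin primary fibroblasts were treated with compound and assessed 24 h after dosing. Total protein was measured by sulforhodamine B staining (0.1% SRB after 10% TCA fixation, 560 nm read) as a cytotoxicity marker, with bidirectional fitting against DMSO baseline.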

Read-out in assay [3]: TIMP metallopeptidase inhibitor 1 (TIMP1), TIMP1 (gene 7076)
Briefly: BSK_hDFCGF_TIMP1: BioMAP Diversity Plus: hDFCGF Assay for TIMP metallopeptidase inhibitor 1 (TIMP1) Biomarker Activity (AID 2283062). To be noted: primary human foreskin fibroblasts; actives raise or lower the signal. The procedure, abridged: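 Primary human foreskin fibroblasts in the hDFCGF system were dosed with compound for 24 h, then TIMP-1 was measured by ELISA. Activity was fitted bidirectionally relative to DMSO control; parallel SRB staining assessed cytotoxicity.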

Read-out in assay [4]: Vascular cell adhesion molecule 1 (VCAM1), VCAM1 (gene 7412)
Briefly: BSK_hDFCGF_VCAM1: BioMAP Diversity Plus: hDFCGF Assay for Vascular cell adhesion molecule 1 (VCAM1) Biomarker Activity (AID 2283065).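 On AC50: VCAM-1 protein level quantified by ELISA after 24 h chemical exposure.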 The settings on record: primary human foreskin fibroblasts; actives raise or lower the signal. The procedure, abridged:
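Primary human foreskin fibroblasts (hDFCGF system) were dosed with chemical and VCAM-1 was measured by ELISA 24 h later. Bidirectional curve fitting used DMSO as negative control and activity baseline.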

Read-out in assay [5]: Plasminogen activator inhibitor-1 (PAI1), SERPINE1 (gene 5054)
Briefly: BSK_hDFCGF_PAI1: BioMAP Diversity Plus: hDFCGF Assay for Plasminogen activator inhibitor-1 (PAI1) Biomarker Activity (AID 2283066). The settings on record: primary human foreskin fibroblasts; actives raise or lower the signal. The procedure, abridged: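 Human foreskin fibroblasts in the hDFCGF system were dosed with compound for 24 h; PAI-1 was quantified by ELISA. Bidirectional curve fitting used DMSO as negative control and baseline.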

Read-out in assay [6]: Intercellular Adhesion Molecule 1 (ICAM1), ICAM1 (gene 3383)
Briefly: BSK_KF3CT_ICAM1: BioMAP Diversity Plus: KF3CT Assay for Intercellular Adhesion Molecule 1 (ICAM1) Biomarker Activity (AID 2283067). The settings on record: primary human keratinocytes with fibroblasts; actives raise or lower the signal. The method in brief: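 Human keratinocyte plus foreskin fibroblast primary co-culture was exposed to chemical for 24 h. ICAM-1 was then quantified by ELISA, and the data were fit bidirectionally against DMSO as the negative control and baseline.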

Read-out in assay [7]: Interferon-gamma inducible Protein 10 (IP10), CXCL10 (gene 3627)
Briefly: BSK_KF3CT_IP10: BioMAP Diversity Plus: KF3CT Assay for Interferon-gamma inducible Protein 10 (IP10) Biomarker Activity (AID 2283068). The settings on record: primary human keratinocytes with fibroblasts; actives raise or lower the signal. The method in brief:
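In a primary skin co-culture of keratinocytes and fibroblasts, IP-10 is quantified by ELISA at 24 h after dosing. SRB staining of parallel wells monitors overt toxicity. Curves are fitted both directions against DMSO.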

The nature of assay [8]: BSK_KF3CT_SRB: Viability Assessment in the BioMAP Diversity Plus: KF3CT Assay (AID 2283069).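 Further: fitted for both signal gain and loss against DMSO baseline.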 To be noted: primary human keratinocytes with fibroblasts. The procedure, abridged: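 Keratinocytes co-cultured with foreskin fibroblasts (human primary); chemical added, 24 h; fix 10% TCA, stain 0.1% SRB, A560. Bidirectional fit vs DMSO.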
Read-out in assay [9]: Interleukin-1 alpha (IL1a), IL1A (gene 3552)
Briefly: BSK_KF3CT_IL1a: BioMAP Diversity Plus: KF3CT Assay for Interleukin-1 alpha (IL1a) Biomarker Activity (AID 2283070). The settings on record: primary human keratinocytes with fibroblasts; actives raise or lower the signal. The procedure, abridged: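 Chemicals were dosed onto co-cultured human keratinocytes and foreskin fibroblasts, IL-1a was quantified by ELISA at 24 h, and activity was fitted in both directions relative to DMSO controls.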

Read-out in assay [10]: TIMP metallopeptidase inhibitor 2 (TIMP2), TIMP2 (gene 7077)
Nature of the assay: BSK_KF3CT_TIMP2: BioMAP Diversity Plus: KF3CT Assay for TIMP metallopeptidase inhibitor 2 (TIMP2) Biomarker Activity (AID 2283071). To be noted: primary human keratinocytes with fibroblasts; actives raise or lower the signal. The procedure, abridged: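 Human primary keratinocyte/foreskin fibroblast co-culture dosed with chemical and sampled at 24 h. TIMP-2 levels quantified by ELISA; bidirectional fitting against DMSO negative control as baseline.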

Read-out in assay [11]: C-C motif chemokine 2 (Homo sapiens) (UniProt P13500)
Briefly: BSK_KF3CT_MCP1: BioMAP Diversity Plus: KF3CT Assay for Monocyte Chemoattractant Protein 1 (MCP1/CCL2) Biomarker Activity (AID 2283073). The settings on record: primary human keratinocytes with fibroblasts; actives raise or lower the signal. The procedure, abridged:
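Human keratinocyte plus foreskin fibroblast primary co-culture exposed to chemical for 24 h. MCP-1 levels measured by ELISA. Bidirectional curve fitting relative to DMSO negative control as baseline.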

Read-out in assay [12]: Matrix Metallopeptidase 9 (MMP9), MMP9 (gene 4318)
Nature of the assay: BSK_KF3CT_MMP9: BioMAP Diversity Plus: KF3CT Assay for Matrix Metallopeptidase 9 (MMP9) Biomarker Activity (AID 2283074). The settings on record: primary human keratinocytes with fibroblasts; actives raise or lower the signal. The method in brief:
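Human keratinocyte/foreskin fibroblast co-culture; compound added; 24 h; MMP-9 by ELISA; bidirectional fit vs DMSO baseline.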

Read-out in assay [13]: urokinase plasminogen activator (uPA), PLAU (gene 5328)
Nature of the assay: BSK_KF3CT_uPA: BioMAP Diversity Plus: KF3CT Assay for urokinase plasminogen activator (uPA) Biomarker Activity (AID 2283075). To be noted: primary human keratinocytes with fibroblasts; actives raise or lower the signal. The procedure, abridged:
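ELISA readout of uPA, analyzed for signal gain or loss relative to DMSO, from a human primary keratinocyte–foreskin fibroblast co-culture measured 24 h after chemical treatment.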

Read-out in assay [14]: E-selectin (Homo sapiens) (UniProt P16581)
Briefly: BSK_LPS_Eselectin: BioMAP Diversity Plus: LPS Assay for Eselectin Biomarker Activity (AID 2283077). To be noted: primary human HUVEC with PBMC; actives raise or lower the signal. The method in brief: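 Human umbilical vein endothelial cells co-cultured with peripheral blood mononuclear cells under LPS stimulation; E-selectin measured by ELISA 24 h after chemical dosing. Activity fitted bidirectionally against DMSO as negative control and baseline.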

Read-out in assay [15]: Interleukin-8 (IL8), CXCL8 (gene 3576)
Briefly: BSK_LPS_IL8: BioMAP Diversity Plus: LPS Assay for Interleukin-8 (IL8) Biomarker Activity (AID 2283078). To be noted: primary human HUVEC with PBMC; actives raise or lower the signal. The method in brief: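 Human umbilical vein endothelial cells co-cultured with PBMC were stimulated with LPS; IL-8 levels were measured by ELISA 24 h after chemical dosing. Activity was fitted bidirectionally against DMSO as negative control and baseline.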

Assay [16] is described as follows: BSK_LPS_SRB: Viability Assessment in the BioMAP Diversity Plus: LPS Assay (AID 2283079).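 Further: total protein by sulforhodamine B absorbance as a cytotoxicity measure; measured one day after compound addition; fitted in both directions against DMSO so loss or gain of signal counts.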 To be noted: primary human HUVEC with PBMC. The method in brief:
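Human umbilical vein endothelial cells co-cultured with PBMC (LPS system) were dosed for 24 h. Total protein was stained with 0.1% sulforhodamine B after 10% TCA fixation, read at 560 nm, and fitted bidirectionally against DMSO baseline.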

Read-out in assay [17]: Monocyte Chemoattractant Protein-1 (MCP1), CCL2 (gene 6347)
Nature of the assay: BSK_LPS_MCP1: BioMAP Diversity Plus: LPS Assay for Monocyte Chemoattractant Protein-1 (MCP1) Biomarker Activity (AID 2283081).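 On AC50: secreted MCP-1 protein quantified by ELISA in culture supernatant.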 The settings on record: primary human HUVEC with PBMC; actives raise or lower the signal. The procedure, abridged: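 HUVEC plus PBMC co-culture (human primary cells, LPS system) exposed to test chemical for 24 h; MCP-1 measured by ELISA. Bidirectional curve fitting against DMSO baseline; parallel SRB total-protein staining flags overt cytotoxicity.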

Assay [18] in a line: BSK_LPS_PGE2: BioMAP Diversity Plus: LPS Assay for Prostaglandin E2 (PGE2) Biomarker Activity (AID 2283082).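 On AC50: secreted prostaglandin E2 measured by ELISA in LPS-stimulated co-culture.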 To be noted: primary human HUVEC with PBMC; actives raise or lower the signal. The procedure, abridged:
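HUVEC plus PBMC co-culture stimulated with LPS; secreted PGE2 quantified by ELISA 24 h after chemical dosing. Activity fitted bidirectionally against DMSO as negative control and baseline; parallel SRB total-protein staining served as cytotoxicity check.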

Read-out in assay [19]: Macrophage colony-stimulating factor (MCSF), CSF1 (gene 1435)
Nature of the assay: BSK_LPS_MCSF: BioMAP Diversity Plus: LPS Assay for Macrophage colony-stimulating factor (MCSF) Biomarker Activity (AID 2283083). To be noted: primary human HUVEC with PBMC; actives raise or lower the signal. The method in brief: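 Human umbilical vein endothelial cells co-cultured with peripheral blood mononuclear cells were exposed to compound for 24 h. M-CSF levels were measured by ELISA, and bidirectional curve fitting used DMSO as the negative control and baseline.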

Read-out in assay [20]: Tissue Factor, F3 (gene 2152)
Nature of the assay: BSK_LPS_TissueFactor: BioMAP Diversity Plus: LPS Assay for Tissue Factor Biomarker Activity (AID 2283084). To be noted: primary human HUVEC with PBMC; actives raise or lower the signal. The method in brief: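 Human umbilical vein endothelial cells co-cultured with peripheral blood mononuclear cells were dosed and stimulated with LPS. Cell-surface CD142 was quantified by ELISA at 24 h. Activity was fitted bidirectionally against DMSO baseline.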

Chain of E-selectin (Homo sapiens) (P16581 whole entry, looked up): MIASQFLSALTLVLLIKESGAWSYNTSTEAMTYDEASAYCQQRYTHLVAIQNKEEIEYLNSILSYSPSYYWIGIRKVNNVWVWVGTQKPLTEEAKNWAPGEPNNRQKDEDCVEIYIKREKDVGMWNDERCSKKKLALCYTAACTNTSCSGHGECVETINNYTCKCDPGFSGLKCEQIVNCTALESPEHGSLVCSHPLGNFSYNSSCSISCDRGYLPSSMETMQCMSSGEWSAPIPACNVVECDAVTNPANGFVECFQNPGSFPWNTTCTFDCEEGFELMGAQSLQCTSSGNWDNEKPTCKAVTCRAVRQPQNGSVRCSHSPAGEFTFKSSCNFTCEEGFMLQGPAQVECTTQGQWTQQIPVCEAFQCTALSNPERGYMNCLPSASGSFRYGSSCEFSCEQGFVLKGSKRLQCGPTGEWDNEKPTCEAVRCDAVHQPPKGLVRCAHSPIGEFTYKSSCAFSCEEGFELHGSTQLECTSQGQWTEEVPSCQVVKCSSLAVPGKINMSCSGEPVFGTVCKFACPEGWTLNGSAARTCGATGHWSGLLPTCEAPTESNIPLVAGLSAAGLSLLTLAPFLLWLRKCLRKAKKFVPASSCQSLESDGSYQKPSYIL

With `Sc1nc2ccccc2s1`, the result in assay [1], in assay [2], in [3], in [4], in assay [5] and in assay [6] was inactive. Besides, the result in assay [7], in [8], in [9], in assay [10], in assay [11] and in assay [12] was inactive. Also, the outcome in assay [13], in [14], in assay [15], in assay [18] and in [19] was inactive. Also, the AC50 is 3.97 µM (active) in [16], 0.504 µM (active) in assay [17] and 4.28 µM (active) in assay [20].
In the case of `CCCCCCC(O)CCCCCCCCCCC(=O)OC` (stereo not given), the AC50 in [1] was 4.09 µM (active); in assay [5], 6.22 µM (active); in assay [18], 1.73 µM (active). Moreover, the outcome in assay [2], in assay [3], in assay [4], in [6], in [7] and in assay [8] was inactive. Further, the result in assay [9], in assay [10], in assay [11], in assay [12], in assay [13] and in [14] was inactive. Besides, the outcome in assay [15], in assay [16], in assay [17], in assay [19] and in [20] was inactive.
Take `CCC(C)=NO`: the result in assay [1], in assay [2], in [3], in assay [4], in [5] and in assay [6] was inactive. For the same compound, the outcome in assay [7], in assay [8], in [9], in assay [10], in [11] and in assay [12] was inactive. Also, the result in [13], in assay [14], in assay [15], in assay [16], in assay [17] and in assay [18] was inactive. Besides, the outcome in assay [19] and in assay [20] was inactive.
In the case of `CN(C)Cc1cc(C(C)(C)C)c(O)c(C(C)(C)C)c1`, the AC50 in [1] is 23.9 µM (active) and 24.5 µM (active); in [4] it was 12.1 µM (active) and 20 µM (active). For the same compound, the result in assay [2], in assay [3], in assay [5], in [6], in assay [7] and in assay [8] was inactive. The outcome in assay [9], in [10], in assay [11], in [12], in assay [13] and in assay [14] was inactive. Moreover, the outcome in [15], in assay [16], in [17], in assay [18], in [19] and in assay [20] was inactive.
